biological target: COPS5 (UniProt Q92905); experiment: log2 ratio of Biotin-Ahx-Ub-VS probe labelling (fragment/DMSO); higher = less target engagement (more negative = stronger competition), active = hit call of the paper (q ≤ 0.05, log2 ratio ≤ -1); settings: compound concentration: 200 uM; treatment time: 3 h
Protocol: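 Competitive ABPP in HEK293T cell lysate. Lysates were treated with each chloroacetamide fragment at 200 µM for 3 h, then with Biotin-Ahx-Ub-VS (0.5 µM, 1 h), NeutrAvidin-enriched and analysed by diaPASEF LC-MS/MS. Protein LFQ was median-normalised; average log2 ratio is fragment/DMSO from an unpaired t-test (n=3 treated, n=44 DMSO). Hits: q ≤ 0.05, log2 ratio ≤ -1, unique peptides ≥ 2.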

Chain of COPS5 (Q92905 whole entry, looked up, the tested form may be a part): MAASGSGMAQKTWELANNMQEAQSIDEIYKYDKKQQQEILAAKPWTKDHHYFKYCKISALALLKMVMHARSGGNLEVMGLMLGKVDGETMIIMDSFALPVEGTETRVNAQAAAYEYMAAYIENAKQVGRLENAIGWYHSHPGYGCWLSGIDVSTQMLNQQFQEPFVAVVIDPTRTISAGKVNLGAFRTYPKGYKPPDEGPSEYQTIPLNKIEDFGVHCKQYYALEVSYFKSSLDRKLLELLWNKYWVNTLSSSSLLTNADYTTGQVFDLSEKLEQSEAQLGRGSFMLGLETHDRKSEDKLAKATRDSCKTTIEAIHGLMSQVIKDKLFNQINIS

log2 ratio of Biotin-Ahx-Ub-VS probe labelling, inactive:
O=C(CCl)N1CCN(c2nc3ccccc3o2)CC1 -0.251, Cc1cccc(C(CNC(=O)CCl)N2CCOCC2)c1.Cl (stereo not given) 0.0369, Cc1cccc(NC(=O)CCl)c1C -0.347, CN(CCC(O)c1ccc(Br)cc1)C(=O)CCl (stereo not given) -0.266, Cl.O=C(CCl)N1CCCC(c2ncc[nH]2)C1 (stereo not given) 0.0747, CC(O)CC1CCN(C(=O)CCl)CC1 (stereo not given) -0.25, O=C(CCl)NCCC1=CCCCC1 0.0168, Cc1ccc(-c2nnc(C)[nH]2)c(NC(=O)CCl)c1 0.151, CN(C(=O)CCl)c1nc2ccccc2s1 -0.0311, CNC(=O)C1CCN(C(=O)CCl)CC1 0.16, O=C(CCl)NC1CCOc2ccccc21 (stereo not given) -0.296, O=C(O)C1Cc2ccccc2CN1C(=O)CCl (stereo not given) 0.15, Cc1ccc(C)c(NC(=O)CCl)c1 -0.0407, Cl.Cn1ncc2c1CC(NC(=O)CCl)CC2 (stereo not given) -0.0206, O=C(CCl)NC1(c2ccc3c(c2)OCCO3)CCCC1 -0.172, Cl.O=C(CCl)NCc1cc2c(nc1O)CCCC2 -0.023, NC(=O)C1CCCN(C(=O)CCl)C1 (stereo not given) 0.0012, Cc1cccc(N2CCC(NC(=O)CCl)C2=O)c1 (stereo not given) -0.0421, O=C(CCl)NCc1cccc(F)c1 0.17, CCN(C(=O)CCl)C1CCCCC1 0.0876, O=C(CCl)NCCc1cccc2ccccc12 -0.0396, O=C(CCl)NCc1cccc(N2CCCC2=O)c1 -0.0124, CCN(C(=O)CCl)C1CCS(=O)(=O)C1 (stereo not given) -0.0629, O=C(CCl)NCC1(c2ccccc2)CC1 0.0827, O=C(CCl)N1CCCC2CCCCC21 (stereo not given) -0.175, Cc1nc(CC2CCN(C(=O)CCl)CC2)no1 0.22, O=C(CCl)N1CCOC(CCc2ccccc2)C1 (stereo not given) -0.026, Cl.O=C(CCl)N1CCn2ncc(O)c2C1 0.242, C[C@H]1CN(C(=O)CCl)CCN1C(=O)c1cnn(C)c1.Cl -0.0598, C#Cc1cccc(NC(=O)CCl)c1 -0.274, O=C(CCl)N1CCc2nc[nH]c2C1c1ccc(Cl)cc1 (stereo not given) -0.139, CC(NC(=O)CCl)c1cc2n(n1)CCCC2.Cl (stereo not given) -0.394, Cl.O=C(CCl)NC1(c2ncccn2)CCC1 0.0888, CCC1c2ccsc2CCN1C(=O)CCl (stereo not given) -0.188, O=C(CCl)Nc1cccc(C(=O)N2CCSCC2)c1 -0.111, Cl.Cn1c(CNC(=O)CCl)nc2cccnc21 0.0916, O=C(CCl)N1CCOCC1C1CC1 (stereo not given) 0.143, Cl.O=C(CCl)N[C@H]1C[C@@H](n2cccn2)C1 -0.0476, C[C@@H](NC(=O)CCl)c1cccc(C#N)c1 -0.193, Cn1cc(CN(Cc2ccc(Cl)cc2)C(=O)CCl)cn1 -0.179
